In ChEMBL document CHEMBL1961873, “Compounds: GSK PKIS; Assays: Nanosyn kinase panel” (2012):

What was measured:
[1] = biological target: Sphingosine kinase 1 (Homo sapiens) (UniProt Q9NYA1); conditions: at 1 µM;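 also: mean SPHK1 inhibition value reported from the GSK PKIS kinase panel screen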
[2] = biological target: T1, Sphingosine kinase 2 (Homo sapiens) (UniProt Q9NRA0); conditions: at 0.1 µM
T1 sequence (whole entry): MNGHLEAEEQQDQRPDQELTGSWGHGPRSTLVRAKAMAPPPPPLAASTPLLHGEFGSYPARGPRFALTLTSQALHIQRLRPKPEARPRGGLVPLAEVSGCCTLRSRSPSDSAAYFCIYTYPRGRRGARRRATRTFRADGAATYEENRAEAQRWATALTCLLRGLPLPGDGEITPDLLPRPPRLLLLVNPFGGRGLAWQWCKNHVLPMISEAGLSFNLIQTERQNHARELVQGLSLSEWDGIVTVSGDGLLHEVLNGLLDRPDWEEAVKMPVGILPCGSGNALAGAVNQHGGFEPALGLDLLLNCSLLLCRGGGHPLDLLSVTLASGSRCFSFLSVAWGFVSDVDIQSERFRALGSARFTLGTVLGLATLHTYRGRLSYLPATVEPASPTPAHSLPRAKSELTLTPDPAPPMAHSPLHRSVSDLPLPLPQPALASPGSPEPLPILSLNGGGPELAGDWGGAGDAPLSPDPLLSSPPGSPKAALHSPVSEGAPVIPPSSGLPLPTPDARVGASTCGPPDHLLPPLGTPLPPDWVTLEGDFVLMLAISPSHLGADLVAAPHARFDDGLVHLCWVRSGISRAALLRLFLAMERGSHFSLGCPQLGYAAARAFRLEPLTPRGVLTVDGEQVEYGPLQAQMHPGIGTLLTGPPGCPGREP

[3] = biological target: T1, Sphingosine kinase 2 (Homo sapiens); conditions: at 1 µM
[4] = biological target: Casein kinase II subunit alpha (Homo sapiens) (UniProt P68400); conditions: at 0.1 µM
Chain of Casein kinase II subunit alpha (Homo sapiens) (P68400 whole entry, looked up): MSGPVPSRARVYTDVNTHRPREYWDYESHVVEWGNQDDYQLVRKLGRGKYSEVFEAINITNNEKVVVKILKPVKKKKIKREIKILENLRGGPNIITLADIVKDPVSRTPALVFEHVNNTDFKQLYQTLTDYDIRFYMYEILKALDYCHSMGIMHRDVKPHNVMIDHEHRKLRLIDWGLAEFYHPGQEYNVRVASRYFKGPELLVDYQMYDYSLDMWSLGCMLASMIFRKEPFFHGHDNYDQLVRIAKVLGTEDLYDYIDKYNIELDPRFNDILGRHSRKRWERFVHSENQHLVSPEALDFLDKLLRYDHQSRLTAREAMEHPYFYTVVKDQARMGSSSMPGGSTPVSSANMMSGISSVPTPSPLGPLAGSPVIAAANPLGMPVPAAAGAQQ

[5] = biological target: Casein kinase II subunit alpha (Homo sapiens) (UniProt P68400); conditions: at 1 µM
[6] = biological target: T2, Inhibitor of nuclear factor kappa-B kinase subunit alpha (Homo sapiens) (UniProt O15111); conditions: at 0.1 µM
T2 sequence (whole entry): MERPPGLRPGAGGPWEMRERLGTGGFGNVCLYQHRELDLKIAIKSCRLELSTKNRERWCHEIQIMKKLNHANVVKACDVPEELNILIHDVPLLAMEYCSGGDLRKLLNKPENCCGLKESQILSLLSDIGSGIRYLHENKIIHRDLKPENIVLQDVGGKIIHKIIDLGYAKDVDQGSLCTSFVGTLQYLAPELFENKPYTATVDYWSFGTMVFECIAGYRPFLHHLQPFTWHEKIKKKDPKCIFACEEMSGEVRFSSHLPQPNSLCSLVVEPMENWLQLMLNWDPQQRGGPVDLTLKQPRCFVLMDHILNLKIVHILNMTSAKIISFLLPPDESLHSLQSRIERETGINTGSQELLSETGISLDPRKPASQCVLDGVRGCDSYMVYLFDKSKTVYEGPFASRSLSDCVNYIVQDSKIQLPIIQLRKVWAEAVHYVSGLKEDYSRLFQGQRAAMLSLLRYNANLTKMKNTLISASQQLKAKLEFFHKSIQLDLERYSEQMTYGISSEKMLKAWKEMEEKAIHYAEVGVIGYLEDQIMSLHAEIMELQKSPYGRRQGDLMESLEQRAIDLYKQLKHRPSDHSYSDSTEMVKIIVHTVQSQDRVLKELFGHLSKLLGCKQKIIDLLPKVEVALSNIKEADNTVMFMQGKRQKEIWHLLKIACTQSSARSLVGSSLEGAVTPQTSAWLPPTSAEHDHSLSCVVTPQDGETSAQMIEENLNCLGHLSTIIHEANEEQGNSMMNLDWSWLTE

[7] = biological target: T2, Inhibitor of nuclear factor kappa-B kinase subunit alpha (Homo sapiens); conditions: at 1 µM
[8] = biological target: T3, Inhibitor of nuclear factor kappa-B kinase subunit beta (Homo sapiens) (UniProt O14920); conditions: at 0.1 µM
T3 sequence (whole entry): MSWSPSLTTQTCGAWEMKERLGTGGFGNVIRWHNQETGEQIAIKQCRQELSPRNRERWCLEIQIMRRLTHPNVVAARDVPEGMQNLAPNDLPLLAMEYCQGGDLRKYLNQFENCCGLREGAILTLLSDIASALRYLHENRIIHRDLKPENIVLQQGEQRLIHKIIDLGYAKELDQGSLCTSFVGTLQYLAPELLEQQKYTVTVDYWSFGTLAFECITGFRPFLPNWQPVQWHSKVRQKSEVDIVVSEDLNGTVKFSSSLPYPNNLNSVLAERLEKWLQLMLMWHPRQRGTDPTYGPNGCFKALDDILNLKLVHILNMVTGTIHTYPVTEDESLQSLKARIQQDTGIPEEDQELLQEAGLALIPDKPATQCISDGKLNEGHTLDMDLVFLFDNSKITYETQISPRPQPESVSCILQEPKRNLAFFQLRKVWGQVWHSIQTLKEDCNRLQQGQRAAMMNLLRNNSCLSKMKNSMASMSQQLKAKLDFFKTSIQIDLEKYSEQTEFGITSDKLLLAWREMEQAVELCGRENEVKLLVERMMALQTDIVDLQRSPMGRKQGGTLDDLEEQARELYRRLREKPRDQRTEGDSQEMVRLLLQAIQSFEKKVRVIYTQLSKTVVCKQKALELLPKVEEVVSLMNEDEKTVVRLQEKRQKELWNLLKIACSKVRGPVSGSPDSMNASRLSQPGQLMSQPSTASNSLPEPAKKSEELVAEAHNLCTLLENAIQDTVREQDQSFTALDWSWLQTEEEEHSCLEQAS

[9] = biological target: T3, Inhibitor of nuclear factor kappa-B kinase subunit beta (Homo sapiens); conditions: at 1 µM
[10] = biological target: T4, Inhibitor of nuclear factor kappa-B kinase subunit epsilon (Homo sapiens) (UniProt Q14164); conditions: at 0.1 µM
T4 sequence (whole entry): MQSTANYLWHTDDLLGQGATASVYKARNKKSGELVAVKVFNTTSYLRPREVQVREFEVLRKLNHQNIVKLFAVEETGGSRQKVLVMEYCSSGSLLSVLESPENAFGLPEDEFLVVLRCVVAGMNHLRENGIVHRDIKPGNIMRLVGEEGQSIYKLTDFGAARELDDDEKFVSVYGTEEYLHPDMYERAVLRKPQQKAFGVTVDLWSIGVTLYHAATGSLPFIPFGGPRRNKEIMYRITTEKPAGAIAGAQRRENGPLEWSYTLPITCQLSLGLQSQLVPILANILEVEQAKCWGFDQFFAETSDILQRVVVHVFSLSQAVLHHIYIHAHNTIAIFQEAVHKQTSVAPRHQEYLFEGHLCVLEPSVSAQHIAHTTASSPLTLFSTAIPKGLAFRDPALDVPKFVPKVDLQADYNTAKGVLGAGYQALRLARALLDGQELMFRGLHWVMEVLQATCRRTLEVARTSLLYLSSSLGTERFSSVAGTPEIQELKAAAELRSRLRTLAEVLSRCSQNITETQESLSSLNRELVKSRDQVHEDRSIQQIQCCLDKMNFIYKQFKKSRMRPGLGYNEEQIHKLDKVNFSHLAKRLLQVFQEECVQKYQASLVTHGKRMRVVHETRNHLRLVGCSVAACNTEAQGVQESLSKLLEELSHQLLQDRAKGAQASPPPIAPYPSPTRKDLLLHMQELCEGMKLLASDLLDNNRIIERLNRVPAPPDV

[11] = biological target: T4, Inhibitor of nuclear factor kappa-B kinase subunit epsilon (Homo sapiens); conditions: at 1 µM
[12] = biological target: T5, Serine/threonine-protein kinase Nek1 (Homo sapiens) (UniProt Q96PY6); conditions: at 0.1 µM
T5 sequence (whole entry): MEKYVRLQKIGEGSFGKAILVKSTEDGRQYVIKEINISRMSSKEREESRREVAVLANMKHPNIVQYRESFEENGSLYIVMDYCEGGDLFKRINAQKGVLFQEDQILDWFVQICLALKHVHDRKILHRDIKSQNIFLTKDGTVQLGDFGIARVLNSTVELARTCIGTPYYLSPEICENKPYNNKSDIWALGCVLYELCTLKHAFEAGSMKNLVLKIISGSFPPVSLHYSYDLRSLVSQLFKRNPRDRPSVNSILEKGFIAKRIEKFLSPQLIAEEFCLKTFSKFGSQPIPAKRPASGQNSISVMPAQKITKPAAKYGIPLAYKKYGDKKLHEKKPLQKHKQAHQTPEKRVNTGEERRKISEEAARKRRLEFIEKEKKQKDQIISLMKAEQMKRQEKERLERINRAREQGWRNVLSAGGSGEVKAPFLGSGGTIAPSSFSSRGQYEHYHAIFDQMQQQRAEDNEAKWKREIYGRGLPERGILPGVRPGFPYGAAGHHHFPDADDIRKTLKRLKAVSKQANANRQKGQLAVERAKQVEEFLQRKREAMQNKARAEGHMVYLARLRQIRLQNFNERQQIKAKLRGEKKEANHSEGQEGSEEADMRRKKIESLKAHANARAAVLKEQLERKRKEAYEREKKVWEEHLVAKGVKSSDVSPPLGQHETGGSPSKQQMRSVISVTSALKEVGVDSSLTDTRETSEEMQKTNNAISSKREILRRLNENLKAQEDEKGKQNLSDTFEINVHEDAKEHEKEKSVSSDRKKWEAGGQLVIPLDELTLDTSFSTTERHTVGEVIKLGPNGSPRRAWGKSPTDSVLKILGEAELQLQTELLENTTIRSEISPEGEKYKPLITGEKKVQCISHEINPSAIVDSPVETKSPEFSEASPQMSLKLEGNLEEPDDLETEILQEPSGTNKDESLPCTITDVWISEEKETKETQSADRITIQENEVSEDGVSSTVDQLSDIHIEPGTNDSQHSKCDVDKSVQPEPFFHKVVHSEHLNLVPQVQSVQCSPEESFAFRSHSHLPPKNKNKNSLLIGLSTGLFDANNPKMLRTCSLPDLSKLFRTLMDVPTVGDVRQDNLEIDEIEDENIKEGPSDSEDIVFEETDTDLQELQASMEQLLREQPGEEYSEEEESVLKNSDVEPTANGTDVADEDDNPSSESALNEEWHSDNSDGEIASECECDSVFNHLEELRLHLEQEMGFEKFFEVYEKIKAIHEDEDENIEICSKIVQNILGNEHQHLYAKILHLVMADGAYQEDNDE

[13] = biological target: T5, Serine/threonine-protein kinase Nek1 (Homo sapiens); conditions: at 1 µM
[14] = biological target: T6, Serine/threonine-protein kinase Nek2 (Homo sapiens) (UniProt P51955); conditions: at 0.1 µM
T6 sequence (whole entry): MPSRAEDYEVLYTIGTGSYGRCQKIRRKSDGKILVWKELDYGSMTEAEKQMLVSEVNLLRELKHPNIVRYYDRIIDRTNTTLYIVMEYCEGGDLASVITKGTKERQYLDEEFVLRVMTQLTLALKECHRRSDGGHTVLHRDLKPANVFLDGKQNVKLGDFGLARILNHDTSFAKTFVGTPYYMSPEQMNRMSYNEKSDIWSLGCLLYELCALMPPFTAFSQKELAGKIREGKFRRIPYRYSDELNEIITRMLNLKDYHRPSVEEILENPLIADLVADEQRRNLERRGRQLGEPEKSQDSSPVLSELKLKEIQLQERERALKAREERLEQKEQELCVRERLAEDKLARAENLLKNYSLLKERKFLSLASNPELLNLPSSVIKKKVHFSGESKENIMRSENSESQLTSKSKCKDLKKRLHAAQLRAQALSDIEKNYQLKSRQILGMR

[15] = biological target: T6, Serine/threonine-protein kinase Nek2 (Homo sapiens); conditions: at 1 µM
[16] = biological target: Serine/threonine-protein kinase Nek6 (Homo sapiens) (UniProt Q9HC98); conditions: at 0.1 µM
Chain of Serine/threonine-protein kinase Nek6 (Homo sapiens) (Q9HC98 whole entry): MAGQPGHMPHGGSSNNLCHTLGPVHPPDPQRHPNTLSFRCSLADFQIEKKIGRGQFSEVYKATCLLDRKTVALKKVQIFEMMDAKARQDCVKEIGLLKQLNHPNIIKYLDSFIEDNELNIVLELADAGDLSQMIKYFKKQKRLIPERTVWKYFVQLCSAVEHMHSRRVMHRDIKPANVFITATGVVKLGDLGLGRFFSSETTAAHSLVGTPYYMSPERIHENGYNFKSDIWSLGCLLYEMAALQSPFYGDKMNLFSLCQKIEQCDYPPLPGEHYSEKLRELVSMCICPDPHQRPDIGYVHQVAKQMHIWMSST

[17] = biological target: Serine/threonine-protein kinase Nek6 (Homo sapiens) (UniProt Q9HC98); conditions: at 1 µM
[18] = biological target: Serine/threonine-protein kinase Nek7 (Homo sapiens) (UniProt Q8TDX7); conditions: at 0.1 µM
Chain of Serine/threonine-protein kinase Nek7 (Homo sapiens) (Q8TDX7 whole entry, looked up): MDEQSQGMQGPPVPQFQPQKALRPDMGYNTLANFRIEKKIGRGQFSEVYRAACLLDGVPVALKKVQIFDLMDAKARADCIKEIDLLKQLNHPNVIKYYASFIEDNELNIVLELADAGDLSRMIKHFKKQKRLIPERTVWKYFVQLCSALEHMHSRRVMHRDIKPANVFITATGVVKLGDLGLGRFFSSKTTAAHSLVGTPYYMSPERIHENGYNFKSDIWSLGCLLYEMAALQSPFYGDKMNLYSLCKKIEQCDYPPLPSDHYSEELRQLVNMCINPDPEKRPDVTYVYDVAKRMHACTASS

[19] = biological target: Serine/threonine-protein kinase Nek7 (Homo sapiens) (UniProt Q8TDX7); conditions: at 1 µM
[20] = biological target: T7, Serine/threonine-protein kinase Nek9 (Homo sapiens) (UniProt Q8TD19); conditions: at 0.1 µM;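 also: reported value is the mean percent inhibition of NEK9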
T7 sequence (whole entry): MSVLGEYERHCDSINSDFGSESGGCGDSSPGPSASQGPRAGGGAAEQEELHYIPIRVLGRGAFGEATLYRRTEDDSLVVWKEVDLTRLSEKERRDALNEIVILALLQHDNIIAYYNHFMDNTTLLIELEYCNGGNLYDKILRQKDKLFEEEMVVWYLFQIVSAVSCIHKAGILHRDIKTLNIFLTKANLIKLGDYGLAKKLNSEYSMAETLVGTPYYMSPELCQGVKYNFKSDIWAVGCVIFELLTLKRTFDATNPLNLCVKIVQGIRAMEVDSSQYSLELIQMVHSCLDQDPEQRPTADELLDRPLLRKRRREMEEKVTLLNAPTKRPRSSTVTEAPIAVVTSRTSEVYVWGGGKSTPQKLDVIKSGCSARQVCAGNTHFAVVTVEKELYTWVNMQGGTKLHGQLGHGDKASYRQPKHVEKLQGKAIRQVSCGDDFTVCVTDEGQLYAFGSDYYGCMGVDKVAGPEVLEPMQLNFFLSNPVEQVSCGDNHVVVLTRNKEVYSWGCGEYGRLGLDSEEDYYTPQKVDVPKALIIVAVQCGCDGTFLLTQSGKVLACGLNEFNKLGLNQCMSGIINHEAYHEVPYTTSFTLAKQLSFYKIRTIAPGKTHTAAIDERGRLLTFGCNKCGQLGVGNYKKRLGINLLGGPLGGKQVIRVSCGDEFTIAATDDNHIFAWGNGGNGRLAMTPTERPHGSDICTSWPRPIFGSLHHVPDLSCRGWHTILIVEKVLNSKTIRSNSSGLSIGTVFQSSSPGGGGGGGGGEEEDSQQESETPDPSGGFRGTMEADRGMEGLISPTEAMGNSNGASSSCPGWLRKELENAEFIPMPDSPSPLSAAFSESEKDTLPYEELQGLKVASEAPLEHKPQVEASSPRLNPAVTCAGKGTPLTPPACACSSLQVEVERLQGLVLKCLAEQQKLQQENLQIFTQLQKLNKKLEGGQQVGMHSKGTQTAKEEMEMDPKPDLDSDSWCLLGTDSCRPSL

Chain of Sphingosine kinase 1 (Homo sapiens) (Q9NYA1 whole entry): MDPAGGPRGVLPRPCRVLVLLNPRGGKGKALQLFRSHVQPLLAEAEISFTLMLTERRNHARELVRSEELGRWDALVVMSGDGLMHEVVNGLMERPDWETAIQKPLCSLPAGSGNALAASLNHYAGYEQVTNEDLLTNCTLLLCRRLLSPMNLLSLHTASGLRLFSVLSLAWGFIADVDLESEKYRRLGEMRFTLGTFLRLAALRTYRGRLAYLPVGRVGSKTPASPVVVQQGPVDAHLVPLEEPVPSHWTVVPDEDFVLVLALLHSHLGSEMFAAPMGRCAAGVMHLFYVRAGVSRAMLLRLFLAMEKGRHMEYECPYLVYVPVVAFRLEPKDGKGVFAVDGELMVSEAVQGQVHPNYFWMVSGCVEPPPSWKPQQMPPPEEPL

Row | Compound | inhibition [1] [%] | inhibition [2] [%] | inhibition [3] [%] | inhibition [4] [%] | inhibition [5] [%] | inhibition [6] [%] | inhibition [7] [%] | inhibition [8] [%] | inhibition [9] [%] | inhibition [10] [%] | inhibition [11] [%] | inhibition [12] [%] | inhibition [13] [%] | inhibition [14] [%] | inhibition [15] [%] | inhibition [16] [%] | inhibition [17] [%] | inhibition [18] [%] | inhibition [19] [%] | inhibition [20] [%]
1 | COC(=O)Nc1nc2cc(Oc3ccc(NC(=O)Nc4cccc(C(=O)O)c4)cc3)ccc2[nH]1 | -2.52 | 0.52 | -0.25 | 1.52 | 8.32 | 5.47 | -3.86 | 1.26 | 2.79 | 3.11 | 3.63 | 0.04 | 2.1 | -0.46 | -6.05 | -0.14 | -0.54 | -2.43 | -0.18 | 3.39
2 | NC(=O)c1ccc(-c2nc(-c3ccccn3)c(-c3ccc4c(c3)OCO4)[nH]2)cc1 | -3.93 | -0.17 | -0.84 | 2.1 | 4.61 | 7.62 |  | 3.19 | 3.61 | 3.15 | 4.06 | 1.34 | 3.26 | 2.44 | 2.69 | 2.04 | 4.68 | 2.26 | 1.68 | 6.53
